Outcome and AC50 data for 22 compounds are collected here from PubChem BioAssay (EPA / NIEHS).

Records with an inconclusive call do not appear. Calls of active or inactive are those of the source. How the source made its calls: active means hit-call score of the fitted dose curve at least 0.9, where 1 is the maximum; inconclusive means response in the unintended direction; inactive means score below 0.9.

Chain of Retinoic acid receptor RXR-alpha (Homo sapiens) (P19793 whole entry, looked up, the tested form may be a part): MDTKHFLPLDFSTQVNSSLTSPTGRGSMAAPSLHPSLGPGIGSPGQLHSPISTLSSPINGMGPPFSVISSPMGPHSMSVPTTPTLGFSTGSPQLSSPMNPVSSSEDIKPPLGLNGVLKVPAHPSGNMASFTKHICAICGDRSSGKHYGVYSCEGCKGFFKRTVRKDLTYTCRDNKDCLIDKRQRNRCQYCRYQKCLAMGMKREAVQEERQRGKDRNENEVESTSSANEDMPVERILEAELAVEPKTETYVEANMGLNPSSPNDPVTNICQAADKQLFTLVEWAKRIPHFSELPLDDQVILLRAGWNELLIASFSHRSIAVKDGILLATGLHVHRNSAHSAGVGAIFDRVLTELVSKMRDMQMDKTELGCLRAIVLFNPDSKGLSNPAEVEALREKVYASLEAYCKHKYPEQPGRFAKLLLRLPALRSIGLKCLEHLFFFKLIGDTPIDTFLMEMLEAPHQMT

The test addresses Retinoic acid receptor RXR-alpha (Homo sapiens) (UniProt P19793). In words: OT_NURR1_NURR1RXRa_1440: Odyssey Thera (OT) 24-hour HEK293T Protein Complementation Assay for Nurr1/retinoid X receptor (RXR) (AID 2283386). The procedure, abridged: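 Fluorescence PCA read-out; HEK293T; 24 h post-dose; bait/prey fused to reporter fragments; gain-of-signal fit vs DMSO negative control.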
In the case of `CCCC(O)C(CC)CO` (configuration not stated), the outcome was inactive.
Consider `C=C(C)C(=O)OCCC(C)OC(=O)C(=C)C` (configuration not stated), for which the result was inactive.
For the compound `CCCO`, the outcome was inactive.
On to `CCCc1ccc(O)cc1`, for which the compound was classed as inactive.
For the compound `CNC(=C[N+](=O)[O-])NCCSCc1ccc(CN(C)C)o1`, the call was inactive.
For `CCCC[N+](C)(CCCC)CCCC`, the compound was classed as inactive.
On the same count and under the same terms, to `COc1ccc(OC)cc1` belongs “inactive”; to `CC(C)CCCC(C)(C)O`, “inactive”; to `CC(C)(C)C1CCC(O)CC1` (configuration not stated), “inactive”.
Take `COc1ccc2[nH]cc(CCNC(C)=O)c2c1`: the call was inactive.
Same read-out and setting: to `CCCCOCCOCCO` belongs “inactive”.
With `CC1=CCC(C(C)C)=CC1`, the result was inactive.
Consider `NC(=O)c1cccnc1`, for which the AC50 was 82.4 µM (active).
In the case of `CCCCCCCCCO`, the compound was classed as inactive.
Turning to `CCCCCCCCCCO[C@@H]1O[C@H](CO)[C@@H](O)[C@H](O)[C@H]1O`, the result was inactive.
On the same count and under the same terms, to `OC[C@@H](O)[C@H](O)[C@@H](O)[C@@H](O)CO` belongs “inactive”; to `CCCC1CCC(=O)CC1`, “inactive”; to `COC(=O)c1ccc(C(=O)OC)cc1`, “inactive”.
As to `CCCc1ccc(N)cc1`, the result was inactive.
The same measure, in the same setting: to `CCCCCCCC(=O)N(C)C` belongs “inactive”; to `NC(N)=S`, “inactive”.
On to `[Na+]`, for which the outcome was inactive.

As usually defined, the AC50 is the midpoint of the concentration-response curve, whichever way the signal moves.
